Here are results for eleven molecules from PubChem BioAssay (NCATS).

Inconclusive results are not listed. A number with no mark means an inactive call. Calls of active or inactive are those of the source. Calls follow the shape of the dose curve; as a rule, active = well fitted inhibition curve with a large enough effect; inconclusive = small, poorly fitted or top-dose-only effect; inactive = no such curve, though single readings can be large or run the other way.

In the assay the target is Rap guanine nucleotide exchange factor 3 (Homo sapiens) (UniProt O95398). In words: Counterscreen qHTS for antagonist of cAMP-regulated guanine nucleotide exchange factor 3 (EPAC1) (AID 1645888).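 Also: fluorescence loss as bound BODIPY-GDP is released from Rap1B; % of control where 0% means no effect.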 Particulars: Rap1B-BODIPY-GDP nucleotide exchange, fluorescence; series mostly up to 154 µM. The procedure, abridged: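 Rap1B-BODIPY-GDP 250 nM + GDP 50 uM; cpds 7-pt, final 9.74 nM–152 uM (activator mode) or from 7.32 nM upwards (inhibitor mode); RT; FI 480/540 nm at 5 and 30 min, then ± cAMP, reread.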
Chain of Rap guanine nucleotide exchange factor 3 (Homo sapiens) (O95398 whole entry, looked up): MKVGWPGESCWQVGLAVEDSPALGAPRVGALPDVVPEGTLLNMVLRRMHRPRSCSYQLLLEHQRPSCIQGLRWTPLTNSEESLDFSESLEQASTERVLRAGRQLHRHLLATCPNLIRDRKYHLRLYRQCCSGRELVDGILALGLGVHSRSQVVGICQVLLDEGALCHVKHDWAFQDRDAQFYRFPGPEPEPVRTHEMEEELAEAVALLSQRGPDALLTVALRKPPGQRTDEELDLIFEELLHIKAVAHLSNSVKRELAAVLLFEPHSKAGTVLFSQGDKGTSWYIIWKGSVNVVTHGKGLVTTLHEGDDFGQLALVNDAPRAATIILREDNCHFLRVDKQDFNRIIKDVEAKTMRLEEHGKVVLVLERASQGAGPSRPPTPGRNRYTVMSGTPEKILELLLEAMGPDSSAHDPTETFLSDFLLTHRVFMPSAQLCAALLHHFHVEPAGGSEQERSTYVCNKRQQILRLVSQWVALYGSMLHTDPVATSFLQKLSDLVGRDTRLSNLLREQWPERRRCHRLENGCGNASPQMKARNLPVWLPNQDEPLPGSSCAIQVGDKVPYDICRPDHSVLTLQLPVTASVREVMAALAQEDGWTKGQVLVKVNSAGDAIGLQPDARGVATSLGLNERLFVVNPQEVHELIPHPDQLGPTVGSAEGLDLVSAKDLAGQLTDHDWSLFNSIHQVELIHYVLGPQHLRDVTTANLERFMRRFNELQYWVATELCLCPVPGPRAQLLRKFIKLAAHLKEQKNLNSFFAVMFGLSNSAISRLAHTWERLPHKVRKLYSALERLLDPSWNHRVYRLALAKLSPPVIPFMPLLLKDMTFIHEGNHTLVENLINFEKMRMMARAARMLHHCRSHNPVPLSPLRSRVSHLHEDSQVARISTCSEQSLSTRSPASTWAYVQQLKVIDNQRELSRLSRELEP
For `Cc1ccc(N2C(=O)NC(=O)/C(=C\C=C\c3ccco3)C2=O)cc1`, the result was inactive.
Regarding `CCCSc1nc2ccccc2c(=O)n1-c1ccccc1OC`, the molecule was classed as inactive.
As to `CCCCn1c(NS(=O)(=O)c2ccc(C)cc2)c(C(=O)OCC)c2nc3ccccc3nc21`, the call was inactive.
In the case of `O=C1NC(=O)N(c2cccc(Cl)c2)C(=O)/C1=C\c1ccc(Sc2nc3ccccc3[nH]2)o1`, the activity change, negative = inhibition was 2.39% [at 30.8 µM].
As for `O=C1NC(=O)N(Cc2ccccc2)C(=O)/C1=C/C=C/c1ccco1`, the activity change, negative = inhibition was -0.901% [at 30.8 µM].
`N#CC(C#N)=NNc1ccc(S(N)(=O)=O)cc1`: the activity change, negative = inhibition is -8.77% [at 30.8 µM].
For `CCOC(=O)[C@]12Cc3cc(OC)ccc3[C@H]1N(Cc1ccccc1)C(=O)c1cc(F)c(F)cc12`, the result was inactive.
On to `CCOC(=O)[C@]12Cc3ccc(C)cc3[C@H]1N(C1CCCCC1)C(=O)c1cc(OC)ccc12`, for which the molecule was classed as inactive.
Still for that read-out and setting: the result for `Cc1ccc(N2C(=O)NC(=O)/C(=C\c3cc(C)n(-c4sc5c(c4C#N)CCCC5)c3C)C2=O)cc1` reads “inactive”.
For `CCCNC(=O)N1[C@H]2CC[C@@H]1C(C(=O)OC)=C(c1ccc(F)cc1OCc1ccccc1)C2`, the molecule was classed as inactive.
Still for that read-out and setting: with `COc1ccc(C(SCC(NC(=O)OCc2ccccc2)C(=O)O)c2ccc(OC)cc2)cc1` (stereo unspecified) the entry was “inactive”.
